# Calls of active or inactive are those of the source.
# Columns and labels:
# [1] = optical density shifts of acrAB sulA E. coli – strain DRC41, OD650, 48 h, E. coli filamentation inducer project, primary screen (AID 1152); settings: higher = more signal, called active from +8 up or from −8 down;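 note: E. coli MC1000 strain DRC41 lacking acrAB efflux pump and sulA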
# [2] = probe aLefty1 binding on compound microarray – biochemical, small-molecule microarray, 635/667 nm fluorescence, primary screen (AID 1153); settings: higher = more signal;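 note: score merges spot fluorescence with signal-to-noise ratio from the scanned slide images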
# [3] = plasmodial surface anion channel blockers, osmotic lysis – cell-based, P. falciparum Indochina, OD700, 1 h, primary screen (AID 1154); settings: P. falciparum Indochina infected RBC osmotic lysis, higher = more signal, called active from +8 up or from −8 down
# [4] = plasmodial surface anion channel blockers, osmotic lysis – cell-based, P. falciparum Indochina, OD700, 2 h, primary screen (AID 1155);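 note: lysis reports solute entry through the parasite surface anion channel PSAC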; settings: P. falciparum Indochina infected erythrocytes, higher = more signal, called active from +8 up or from −8 down
# [5] = changes in parasitized red cell lysis, either direction – P. falciparum Indochina, OD700, 3 h, PSAC antagonist project, primary screen (AID 1156); settings: P. falciparum-infected erythrocytes, osmotic lysis, higher = more signal, called active from +8 up or from −8 down
# [6] = plasmodial surface anion channel blockers, osmotic lysis – cell-based, P. falciparum Indochina, OD700, 18 h, primary screen (AID 1157); settings: P. falciparum Indochina infected erythrocytes, osmotic lysis OD700, 18 h; higher = more signal, called active from +8 up or from −8 down
# [7] = S6 kinase pathway phospho-S6 level changes – cell-based, A549, cytoblot, luminescence, serum-stimulated, primary screen (AID 1158); settings: 5 h, higher = more signal;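 note: serum-stimulated A549 lung adenocarcinoma cells; signal is phosphorylated S6 detected by cytoblot immunostaining with HRP secondary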
# [8] = biological target: NADPH oxidase 2 (Homo sapiens) (UniProt P04839); assay: compounds shifting NOX2 Amplex Red fluorescence – cell-based, HEK293-NOX2, PMA-stimulated, NOX inhibitor project, primary screen (AID 1159); settings: 45 min, higher = more signal, called active from +8 up or from −8 down; note: test concentration not given here
# Sequence of NADPH oxidase 2 (Homo sapiens) (P04839 whole entry, looked up): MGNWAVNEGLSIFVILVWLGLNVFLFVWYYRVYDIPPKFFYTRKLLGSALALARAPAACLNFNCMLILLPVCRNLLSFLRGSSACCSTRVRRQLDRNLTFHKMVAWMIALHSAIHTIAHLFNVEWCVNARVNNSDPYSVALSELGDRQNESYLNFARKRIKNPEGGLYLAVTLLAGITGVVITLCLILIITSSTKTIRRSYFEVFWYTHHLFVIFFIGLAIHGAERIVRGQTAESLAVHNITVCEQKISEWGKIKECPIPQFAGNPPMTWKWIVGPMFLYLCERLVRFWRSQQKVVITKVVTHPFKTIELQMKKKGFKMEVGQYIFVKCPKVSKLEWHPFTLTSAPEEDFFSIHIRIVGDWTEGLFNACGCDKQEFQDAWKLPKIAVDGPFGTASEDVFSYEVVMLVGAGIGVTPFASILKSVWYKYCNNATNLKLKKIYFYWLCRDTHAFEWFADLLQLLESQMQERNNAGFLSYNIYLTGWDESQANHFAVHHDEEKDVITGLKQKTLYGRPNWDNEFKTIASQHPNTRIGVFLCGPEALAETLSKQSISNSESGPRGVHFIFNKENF
# [9] = biological target: NADPH oxidase 4 (Homo sapiens) (UniProt Q9NPH5); assay: compounds shifting NOX4 Amplex Red fluorescence – cell-based, HEK293-NOX4, tetracycline-induced, NOX inhibitor project, primary screen (AID 1160); settings: HEK293-NOX4, Amplex Red H2O2 fluorescence, 45 min; higher = more signal, called active from +8 up or from −8 down
# Sequence of NADPH oxidase 4 (Homo sapiens) (Q9NPH5 whole entry, looked up): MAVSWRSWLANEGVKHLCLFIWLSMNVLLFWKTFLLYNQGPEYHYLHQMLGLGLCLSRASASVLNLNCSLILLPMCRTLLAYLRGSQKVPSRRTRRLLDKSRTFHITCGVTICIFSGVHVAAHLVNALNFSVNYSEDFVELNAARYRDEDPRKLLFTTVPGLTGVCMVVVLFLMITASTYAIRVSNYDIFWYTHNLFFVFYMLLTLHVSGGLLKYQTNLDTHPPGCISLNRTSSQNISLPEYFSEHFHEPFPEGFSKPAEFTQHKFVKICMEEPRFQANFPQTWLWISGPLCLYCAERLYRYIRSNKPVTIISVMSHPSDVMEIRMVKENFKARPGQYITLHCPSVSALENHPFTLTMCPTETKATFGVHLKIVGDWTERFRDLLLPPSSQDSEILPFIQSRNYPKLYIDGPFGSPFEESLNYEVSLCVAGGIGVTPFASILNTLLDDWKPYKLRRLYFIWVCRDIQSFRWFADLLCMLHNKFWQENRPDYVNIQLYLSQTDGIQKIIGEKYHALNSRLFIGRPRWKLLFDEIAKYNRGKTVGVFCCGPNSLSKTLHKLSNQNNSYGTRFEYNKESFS
# [10] = biological target: NADPH oxidase 5 (Homo sapiens) (UniProt Q96PH1); assay: compounds shifting NOX5 Amplex Red fluorescence – cell-based, HEK293-NOX5, NOX inhibitor project, primary screen (AID 1161); settings: HEK293-NOX5, ionomycin, 45 min, higher = more signal
# Sequence of NADPH oxidase 5 (Homo sapiens) (Q96PH1 whole entry, looked up): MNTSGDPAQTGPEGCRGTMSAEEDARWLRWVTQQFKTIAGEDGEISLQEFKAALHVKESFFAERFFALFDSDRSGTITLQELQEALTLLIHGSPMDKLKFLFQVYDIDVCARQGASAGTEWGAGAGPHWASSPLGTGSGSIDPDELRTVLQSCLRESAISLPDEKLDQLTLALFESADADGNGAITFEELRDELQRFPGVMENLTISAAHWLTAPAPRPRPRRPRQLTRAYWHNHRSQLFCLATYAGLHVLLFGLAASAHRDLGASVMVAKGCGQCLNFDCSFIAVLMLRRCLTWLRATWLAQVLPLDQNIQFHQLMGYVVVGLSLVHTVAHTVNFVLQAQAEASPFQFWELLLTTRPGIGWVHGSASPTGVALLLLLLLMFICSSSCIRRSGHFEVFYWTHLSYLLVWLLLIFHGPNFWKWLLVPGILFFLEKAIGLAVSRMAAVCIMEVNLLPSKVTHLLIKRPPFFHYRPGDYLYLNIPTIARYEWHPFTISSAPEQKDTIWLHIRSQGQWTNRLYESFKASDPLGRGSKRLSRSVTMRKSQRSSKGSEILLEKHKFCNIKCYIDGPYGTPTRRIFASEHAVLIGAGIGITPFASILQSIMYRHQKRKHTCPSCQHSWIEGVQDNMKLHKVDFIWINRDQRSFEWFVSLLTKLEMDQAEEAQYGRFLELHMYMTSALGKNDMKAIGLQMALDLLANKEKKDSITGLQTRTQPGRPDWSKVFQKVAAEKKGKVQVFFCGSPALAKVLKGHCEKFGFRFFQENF
# [11] = compound effects on lung adenocarcinoma cell viability – A549, calcein-AM fluorescence, 48 h, basal, profiling panel (AID 1162); settings: higher = more signal; note: test concentration not given here
# [12] = compound effects on differentiated 3T3-L1 adipocyte viability – cell-based, 3T3-L1 adipocytes, calcein-AM fluorescence, 48 h, basal, profiling panel (AID 1163); settings: 3T3-L1 adipocytes viability, higher = more signal; note: test concentration not given here
# [13] = compound effects on hepatocellular carcinoma cell viability – HepG2, calcein-AM fluorescence, 48 h, basal, profiling panel (AID 1164); settings: higher = more signal; note: test concentration not given here
# [14] = compound effects on multiple myeloma cell viability – MM1S, calcein-AM fluorescence, 48 h, basal, profiling panel (AID 1165); settings: higher = more signal;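 note: viability of MM1S multiple myeloma cells under basal unstimulated conditions; test concentration not given here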
# [15] = calcein-AM signal in unstimulated myeloma cells – cell-based, calcein-AM fluorescence, 48 h, PK04 Diversity Set, profiling panel (AID 1166); settings: RPMI8226 myeloma viability, higher = more signal;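 note: cells grown under basal conditions without added stimulus; test concentration not given here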
# [16] = JC-1 mitochondrial signal, unstimulated HepG2 cells – cell-based, JC-1 fluorescence, 24 h, 100 nL compound, profiling panel (AID 1167); settings: HepG2 mitochondrial potential, higher = more signal; note: test concentration not given here
# [17] = JC-1 mitochondrial signal, unstimulated adipocytes – cell-based, JC-1 fluorescence, 3T3-L1 adipocytes, 24 h, 100 nL compound, profiling panel (AID 1168); settings: JC-1 mitochondrial fluorescence, higher = more signal, called active from +8 up or from −8 down; note: test concentration not given here
# [18] = JC-1 mitochondrial signal, unstimulated myeloma cells – cell-based, JC-1 fluorescence, RPMI8226, 24 h, 100 nL compound, profiling panel (AID 1169); settings: JC-1 mitochondrial potential fluorescence, higher = more signal; note: test concentration not given here
# [19] = JC-1 mitochondrial signal, unstimulated MM1S myeloma – cell-based, JC-1 fluorescence, 24 h, 100 nL compound, profiling panel (AID 1170); settings: MM1S mitochondrial potential, higher = more signal; note: test concentration not given here
# [20] = resazurin metabolic signal in A549 cells – cell-based, resazurin fluorescence, 24 h, PK04 Diversity Set, profiling panel (AID 1171); settings: A549 viability, higher = more signal, called active from +8 up or from −8 down; note: test concentration not given here
Structure (SMILES),z-score [1],composite z-score [2],z-score [3],z-score [4],z-score [5],z-score [6],z-score [7],z-score [8],z-score [9],z-score [10],z-score [11],z-score [12],z-score [13],z-score [14],z-score [15],z-score [16],z-score [17],z-score [18],z-score [19],z-score [20]
COCC(=C=CC[C@@H](O)c1cccc(OCCO)c1)CCO,0.355 (inactive),0.0091,2.3 (inactive),0.152 (inactive),0.691 (inactive),0.135 (inactive),-0.094,-0.274 (inactive),-0.761 (inactive),-0.334,0.611,0.314,0.356,0.55,-0.0681,0.00786,0.176 (inactive),1.15,-0.447,0.0444 (inactive)
COC(=O)C1N=C(c2ccc(OCCCO)cc2)N(c2ccccc2)O1 (stereo not given),0.336 (inactive),0.103,24.9 (active),7.38 (inactive),1.02 (inactive),1.04 (inactive),0.417,0.943 (inactive),0.392 (inactive),-0.0493,0.893,1.16,0.634,-0.943,0.5,0.684,-0.407 (inactive),-0.44,0.042,0.953 (inactive)
C=C/C=C/[C@@H]1C(=C)CN([C@@H](Cc2ccccc2)C(=O)OC)[C@H]1[C@@H](O)Cc1ccccc1,0.834 (inactive),-0.0601,0.743 (inactive),0.362 (inactive),-0.41 (inactive),0.109 (inactive),0.294,0.0619 (inactive),-0.199 (inactive),0.568,0.192,-0.47,0.438,-3.04,-2.15,-0.28,0.147 (inactive),-0.975,-2.24,0.663 (inactive)
COc1ccc([Si](C)(C)[C@H]2[C@H](CC(=O)N3Cc4ccccc4C[C@H]3CO)O[C@@]3(C(=O)N(Cc4ccc(N5C(=O)c6cccc7cccc5c67)cc4)c4ccccc43)[C@@H]2C)cc1,0.315 (inactive),0.0771,4.25 (inactive),1.36 (inactive),1.67 (inactive),1.09 (inactive),0.412,-0.327 (inactive),0.252 (inactive),-1.66,-0.0678,0.314,0.898,-0.769,-0.874,2.5,-0.178 (inactive),-1.22,-0.862,0.0918 (inactive)
COc1ccc(NC(=O)O[C@H]2[C@@H]3OC(=O)[C@H](Cc4cccc(Br)c4)C/C=C/C[C@@H](Cc4cccc(Br)c4)C(=O)O[C@H]3[C@@H](OC)O[C@@H]2CO)cc1,0.446 (inactive),0.358,0.469 (inactive),-0.173 (inactive),-0.284 (inactive),0.434 (inactive),0.353,-1.73 (inactive),-1.21 (inactive),-1.64,-0.102,-0.226,0.323,-1.14,-0.153,1.6,-0.483 (inactive),-0.897,0.329,-0.981 (inactive)
O=C1OCC=C[C@H]2OC34C=CCN(c5ccc6ccccc6c5)C(=O)[C@H]3N(CCCCCO)C(=O)[C@@H]4[C@@H]12 (stereo not given in full),-0.186 (inactive),0.407,2.04 (inactive),0.132 (inactive),1 (inactive),0.162 (inactive),-0.798,1.57 (inactive),0.056 (inactive),2.93,-0.381,-0.0217,-1.08,0.589,0.0725,-0.913,-0.436 (inactive),-0.0765,0.313,-1.01 (inactive)
CCCNC(=O)[C@@]1(C)c2ccccc2C(=O)N(Cc2ccccc2)[C@H]1c1ccc(CO)cc1,1.3 (inactive),0.594,3.35 (inactive),0.505 (inactive),0.231 (inactive),0.157 (inactive),0.0612,-0.703 (inactive),-0.0486 (inactive),0.885,-0.0623,0.47,1.03,-0.542,0.485,4.13,-0.0853 (inactive),-0.415,1.14,1.47 (inactive)
COCCOC(=O)N1C(=O)[C@@]2(c3cc(C#CCC(C(=O)OC)C(=O)OC)ccc31)[C@H](c1ccc(O)cc1)N1[C@H](c3ccccc3)[C@H](c3ccccc3)OC(=O)[C@H]1[C@@H]2C(=O)NC[C@H](O)c1ccccc1,1.47 (inactive),-0.159,1.67 (inactive),0.223 (inactive),-5.49 (inactive),-0.0973 (inactive),-0.158,1.72 (inactive),0.876 (inactive),1.32,-0.61,0.0453,-0.0754,-1.92,-4.3,-0.689,-1.16 (inactive),-1.08,-0.91,0.691 (inactive)
COCCCNC(=O)[C@@H]1c2ccccc2C(=O)N(C2Cc3ccccc3C2)[C@H]1c1ccc(CO)cc1,0.748 (inactive),-0.0603,3.1 (inactive),1.18 (inactive),0.65 (inactive),0.476 (inactive),-0.256,-0.193 (inactive),0.444 (inactive),-0.0459,1.12,0.275,0.165,0.155,0.261,2.94,-0.17 (inactive),0.217,0.494,0.58 (inactive)
Nc1cc(Br)ccc1C(=O)O,0.813 (inactive),0.139,-0.319 (inactive),0.371 (inactive),-0.611 (inactive),0.0089 (inactive),0.265,0.0525 (inactive),-0.204 (inactive),0.142,1.51,0.679,0.264,1.29,0.804,0.799,0.55 (inactive),0.432,1.54,0.671 (inactive)
CCOC(=O)C=Cc1ccccc1O,-0.646 (inactive),0.135,19.4 (active),2.46 (inactive),0.784 (inactive),-1.43 (inactive),1.47,-4.38 (inactive),-2.24 (inactive),-4.65,-0.759,0.234,-0.944,0.226,-0.529,-0.503,-0.35 (inactive),-0.986,-1.64,0.0931 (inactive)
COc1ccc(C#Cc2ccc3c(c2)[C@]2(C(=O)N3)[C@H](C(=O)Nc3nc4ccccc4s3)[C@H]3C(=O)O[C@H](c4ccccc4)[C@H](c4ccccc4)N3[C@@H]2c2ccccc2OCCO)cc1,2.86 (inactive),-0.118,2.32 (inactive),2.07 (inactive),-0.279 (inactive),-0.442 (inactive),0.81,1.91 (inactive),-0.0532 (inactive),0.268,0.609,1.61,0.211,-0.708,-0.451,-2.79,3.69 (inactive),-1.03,-1.27,-0.801 (inactive)
C=C(COC)/C(=C/C[C@@H](OC(C)=O)c1ccc(CO)o1)c1cc(C(=O)OC)ccc1OC,0.265 (inactive),0.051,1.56 (inactive),0.362 (inactive),0.389 (inactive),0.0621 (inactive),0.187,0.184 (inactive),-0.207 (inactive),0.13,-0.109,-0.461,0.322,-0.425,-0.0799,0.0492,0.208 (inactive),-0.726,-0.927,0.072 (inactive)
COc1cc(NN2C(C(O)C3CCCCC3)C=CC3C(=O)N(C)C(=O)C32)cc(OC)c1OC (stereo not given),-1.27 (inactive),0.949,0.713 (inactive),0.608 (inactive),0.917 (inactive),1.34 (inactive),-0.723,-0.904 (inactive),-2.73 (inactive),-1.7,-0.536,-0.0026,-0.848,-0.197,0.436,-0.326,-0.657 (inactive),0.316,0.144,-0.825 (inactive)
COc1cc(CO)cc(I)c1O[C@H]1C=C(C(=O)NCCO)C[C@@H](NCC2CCCCC2)[C@@H]1O,2.19 (inactive),-0.313,1.35 (inactive),0.94 (inactive),0.996 (inactive),0.183 (inactive),1.06,0.132 (inactive),0.97 (inactive),1.04,1.31,0.13,0.407,-0.235,0.893,1.25,-0.328 (inactive),-0.561,-1.5,0.258 (inactive)
C=CCNC(=O)[C@@H]1[C@H]2C(=O)O[C@H](c3ccccc3)[C@H](c3ccccc3)N2[C@H](c2ccc(OCCO)cc2)[C@@]12C(=O)N(C(=O)OCCOC)c1ccc(C#CCCO)cc12,3.11 (inactive),0.503,4.81 (inactive),0.343 (inactive),-0.38 (inactive),-1.47 (inactive),2.25,1.3 (inactive),0.821 (inactive),-0.573,2.85,1.86,1.22,0.485,0.927,-0.435,1.27 (inactive),-0.709,-1.07,-0.477 (inactive)
COC(=O)[C@@]1(Cc2ccccc2)[C@H]2c3cc(C(=O)N4CCCC4)n(CCSCCO)c3C[C@H]2CN1C(=O)c1ccccc1,-1.88 (inactive),0.597,1.5 (inactive),0.636 (inactive),0.57 (inactive),0.691 (inactive),-0.653,0.957 (inactive),-0.446 (inactive),-0.987,-0.52,0.629,0.422,-0.451,-0.874,0.59,-1.19 (inactive),0.26,0.0172,-0.845 (inactive)
COCCOC(=O)N1C(=O)[C@@]2(c3ccccc31)[C@H](c1ccccc1OCCO)N1[C@H](c3ccccc3)[C@H](c3ccccc3)OC(=O)[C@H]1[C@@H]2C(=O)N1CCCCCCC1,-0.553 (inactive),3.11,1.26 (inactive),0.612 (inactive),0.0224 (inactive),0.557 (inactive),-0.37,0.168 (inactive),-1.29 (inactive),0.481,-0.785,1,0.104,-2.51,-1.75,0.179,-0.256 (inactive),-0.641,-1.07,-0.585 (inactive)

# Reference: PubChem BioAssay
